From PubChem
Sfp inh: qHTS Assay for Inhibitors of Bacillus subtilis Sfp phosphopantetheinyl transferase (PPTase); Biochemical Sfp PPTase activity, qHTS; Potency, µM, inactives show largest response in the series, negative = inhibition, most hits filed as inhibitors; 3.5% of 310,000 active; 4'-phosphopantetheinyl transferase ffp (Bacillus subtilis), Q9F4F7;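 further: the enzyme is Sfp with the accession as filed and its product quenches rhodamine fluorescence; 0% = enzyme reaction without inhibitor and -100% = no enzyme wells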
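Sfp 15 nM + cpd, 15 min RT; start w/ rhodamine-CoA 5 uM, BHQ-2-YbbR 12.5 uM (final); 50 mM Hepes pH 7.6, 10 mM MgCl2, 0.01% NP-40, 0.01% BSA; read 525/598 nm at 0 and 30 min.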
Tau ThT inhib: qHTS for Inhibitors of Tau Fibril Formation, Thioflavin T Binding; Potency, µM (highest dose often 57.4 µM), for the others: at the highest dose activity, negative = inhibition, usual class: inhibitors; Microtubule-associated protein tau (Homo sapiens), P10636; recombinant tau K18 P301L, heparin-induced fibrillization, ThT fluorescence; 2.1% of 270,000 active; further: nearly all actives have a fitted effect of over 55% in size
Target sequence (P10636 561-689 P618L limits assumed): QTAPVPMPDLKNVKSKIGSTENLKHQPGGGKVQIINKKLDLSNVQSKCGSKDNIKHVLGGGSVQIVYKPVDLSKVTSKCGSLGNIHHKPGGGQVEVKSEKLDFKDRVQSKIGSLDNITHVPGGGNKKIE
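In this qHTS, human K18 P301L tau is incubated with compound and heparin for 6 hr at 37 C, and Thioflavin T fluorescence then reports fibril load.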
VDR inhibitor: Inhibitors of the vitamin D receptor (VDR): qHTS. Vitamin D3 receptor (Homo sapiens), P11473. VDR-SRC2-3 peptide fluorescence polarization, 2 h. Potency, µM, inactives show max response, negative = inhibition, most hits filed as inhibitors. 0.93% of 400,000 active. AID 504847, 2011
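After 23 nl compound addition and a short centrifugation, plates sat for 2 hours at ambient temperature; polarization of fluorescence then indicated loss of VDR binding to peptide SRC2-3.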
Tau fluor counter: Counterscreen qHTS for Inhibitors of Tau Fibril Formation, Fluorescence Polarization; Potency, µM (doses to about 57.7 µM), for inactives: top-dose activity change, negative = decrease; tau K18 P301L (four-repeat tau fragment) Alexa594 fluorescence, heparin fibrillization; 0.93% of 280,000 active; further: nearly all actives have a fitted effect of over 55% in size
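Human K18 P301L tau (15 uM unlabeled plus 0.24 uM Alexa 594-labeled, final) in 100 mM sodium acetate pH 7 was mixed with compound and 20 uM heparin and incubated 6 hr at 37 C.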
PLK1 PBD block: qHTS for Inhibitors of PLK1-PDB (polo-like kinase 1 - polo-box domain): Primary Screen; Serine/threonine-protein kinase PLK1 (Homo sapiens), P53350; Plk1 PBD binding of FITC phosphopeptide, fluorescence polarization; Potency, µM, without a hit: max response, negative = inhibition, actives largely listed as inhibitors; 2.8% of 360,000 active; further: series mostly up to about 57 µM; nearly all actives have a fitted effect of over 65% in size
Tau fibril FP: qHTS for Inhibitors of Tau Fibril Formation, Fluorescence Polarization; AID 1468, 2008; Potency, µM (top dose mostly 57.7 µM), for the others: at the top dose activity, negative = inhibition, most hits filed as inhibitors; 0.39% of 280,000 active; K18 P301L tau heparin fibrillization, Alexa594 FP, 6 h; further: nearly all actives have a fitted effect of over 55% in size
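Human tau K18 […] P301L fragment, 15 uM unlabeled plus 0.24 uM Alexa 594-labeled tau (final), with compound and 20 uM heparin in 100 mM sodium acetate pH 7; 6 hr at 37 C, then Alexa 594 FP read.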
Starred values were filed as active, the others as inactive; ? = inconclusive; nt = not tested or not shown; [ ] = remark or other dose. This is a sample that favours compounds with a hit; in the whole collection about 6% have one here. The call rests on the fitted dose curve; in most records, active means well fitted curve in the direction sought with a large enough effect; inconclusive means small, poorly fitted or top-dose-only effect, or another doubt; inactive means no such curve, though single readings can be large; an effect the other way counts as inactive or inconclusive. Unless noted, on the % scale 0 is the no-effect control and ±100 the full control effect; potency means the concentration at half of the fitted maximal effect.

SMILES | Sfp inh | Tau ThT inhib | VDR inhibitor | Tau fluor counter | PLK1 PBD block | Tau fibril FP
COc1cc(C(=S)N2CCOCC2)ccc1OS(=O)(=O)c1ccc(Cl)cc1 | -5% | nt | -13% | nt | ? | nt
CC1=CC(=C2C(=O)c3ccccc3C2=O)C=C(C)N1Cc1ccco1 | 45µM* | 18µM* | -15% | -11% | -17% | 7%
NS(=O)(=O)c1ccc(NC(=O)c2ccc(S(=O)(=O)N3CCCCC3)cc2)cc1 | nt | nt | -4% | nt | 1% | nt
CC(C)c1nnc(SCC(=O)NCCC2=CCCCC2)n1N | ? | -19% | 89µM* | -7% | 11µM* | -16%
COc1ccc(C(=O)Nc2nc3c(s2)CCc2cc(OC)ccc2-3)cc1 | nt | 10µM* | -13% | 11µM*[quencher] | nt | ?
CCOC(=O)C1=C(N)Oc2ccc(Br)cc2C1C(C#N)C(=O)OCC (stereo not drawn) | -15% | -10% | 5.6µM* | -5% | nt | 0%
CCOC(=O)C(=CNc1ccc(N2CCCCC2)c(S(=O)(=O)Nc2ccccc2OC)c1)C(=O)OCC | nt | nt | ? | nt | 11µM* | nt
CCCN1C(=O)/C(=C/c2c(N3CCNC(=O)C3CC(=O)OC)nc3c(C)cccn3c2=O)SC1=S (stereo not drawn) | -22% | 5.6µM* | nt | -20% | nt | -2%
COc1ccc(C2=Nn3c(nnc3-c3cc(OC)ccc3OC)SC2)c(OC)c1 | -21% | nt | nt | nt | nt | nt
COc1cc(/C=N/NC(=O)c2cc[n+]([O-])cc2)ccc1O | 11% | nt | -2% | nt | -5% | nt
CCCC1S/C(=N/N=C/c2cccs2)NC1=O (stereo not drawn) | -11% | -17% | 6% | -9% | 17µM* | 2%
COc1cccc(-c2ccc3c(N)c(C(=O)Nc4ccccc4C)sc3n2)c1 | nt | ? | 4% | 8.9µM*[quencher] | nt | -4%
Cc1ccccc1NC(=O)c1c(C)oc2ccc(O)c(CN3CCC(C)CC3)c12 | nt | -5% | 2% | -11% | nt | -6%
FC(F)(F)c1ccc(C2[C@H]3CN(Cc4ccc(-c5ccccc5)cc4)[C@H](c4ccccc4)C34CC2(c2cccnc2)C4)cc1 (stereo partly drawn) | 13% | -2% | -17% | -1% | 8% | -7%
CCOC(=O)c1c(-c2ccc(C)cc2)csc1NC(=O)c1cc(=O)c2cc(C)c(C)cc2o1 | nt | 3% | 4% | 1% | nt | 5%
CCOC(=O)N1CCN(c2ccc([N+](=O)[O-])cc2)CC1 | 1% | 4µM* | -18% | -5% | -3% | 4%
Cc1ccc(-n2c(C)cc(/C([O-])=C(/C(=S)Nc3ccc(F)c(Cl)c3)[n+]3ccccc3)c2C)cc1 | 56µM* | ? | 18% | -26% | -11% | -1%
COc1ccc(Cl)cc1NS(=O)(=O)c1c(C)[nH]c(=O)[nH]c1=O | 24% | 28µM* | -5% | ? | -10% | ?
O=C(CSc1ccc(-c2ccco2)nn1)Nc1ccc(F)cc1F | 50µM* | nt | ? | nt | -30% | nt
CC/C(=N/NC(=O)c1ccc2c(c1)OCO2)c1ccccc1O | nt | nt | 13% | nt | -4% | nt
O=C(C1CCCCC1)N(Cc1cccnc1)c1nc2c(F)cccc2s1 | nt | -9% | 9% | -6% | nt | 1%
CCCC(=O)Nc1nc(C)c(-c2csc(Nc3ccccc3OC)n2)s1 | -27% | 13µM* | -8% | 16µM*[quencher] | -20% | 20%
COc1ccc(C2/C(=C(\O)c3ccc4c(c3)OCCO4)C(=O)C(=O)N2Cc2ccco2)c(OC)c1 (stereo not drawn) | -23% | -17% | 7% | 2% | -13% | -1%
